The entries come from a sample that favours hits as a whole.
14-3-3 PPI = modulators of 14-3-3 gamma protein binding, primary screen, biochemical, fluorescence polarization. 14-3-3 protein gamma (Homo sapiens), P61981. FP, 14-3-3gamma / TMR-pS259-Raf peptide binding. inhibition, % at 40 µM. 160,000 tested, 0.19% active; in the data active means inhibition above about 30%;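 further: 0% = protein plus tracer without compound and 100% = blank with tracer alone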
Target sequence (P61981 whole entry, looked up): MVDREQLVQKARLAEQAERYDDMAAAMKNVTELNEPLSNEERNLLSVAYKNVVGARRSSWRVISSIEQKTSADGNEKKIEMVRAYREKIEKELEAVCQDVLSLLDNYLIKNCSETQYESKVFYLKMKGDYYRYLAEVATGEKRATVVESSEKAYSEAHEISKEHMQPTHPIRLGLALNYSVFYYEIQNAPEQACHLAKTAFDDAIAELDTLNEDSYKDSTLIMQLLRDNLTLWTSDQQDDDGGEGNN
* = called active by the depositor; + = active, no number; ! = not active in a repeat.

SMILES	14-3-3 PPI
Cc1[nH]c2ccccc2c1C=Cc1nc2ccccc2c(=O)n1Cc1ccccc1	-20
Cc1ccc(N=C2C(=O)Nc3ccccc32)cc1	-4
COc1nn(-c2nc(-c3ccc(F)cc3)cc(C(F)(F)F)n2)cc1[N+](=O)[O-]	1
Cc1ccc(C)c(Nc2ccc([N+](=O)[O-])c3nonc23)c1	34*
O=C(Nc1ccccc1)C1CC(=O)N(Cc2ccc3c(c2)OCO3)C(=Nc2ccccc2)S1 (configuration not stated)	-12
CCOC(=O)CSc1nnc(-c2ccc(Br)cc2)n1-c1ccccc1	0
O=C(c1ccc(F)cc1)N1CCN(C(=O)c2ccc(F)cc2)CC1	5
O=C1Nc2cc(C(=O)N3CCOCC3)ccc2SC1N1CCOCC1 (configuration not stated)	38*!
O=C(C[n+]1ccc2ccccc2c1)c1ccccc1	45*
Cc1ccc(S(=O)(=O)N2CCCC2C(=O)O)cc1 (configuration not stated)	53*!
N#Cc1c(NC(=O)c2cc(=O)c3ccccc3o2)sc2c1CCCCC2	-13
CSc1nnc2c(n1)OC(c1ccc(N(C)C)cc1)Nc1ccccc1-2 (configuration not stated)	-2
O=P(O)(O)CN(CP(=O)(O)O)C1CCCCC1	-1
COc1ccc(OC)c(C=Cc2ccc3cccc(O)c3n2)c1	-4
c1ccc(CN2CCC(NCCc3ccc4c(c3)OCO4)CC2)cc1	-15
O=C(Nc1cccc(N=Cc2c(O)ccc3cc([N+](=O)[O-])ccc23)c1)c1ccc(F)cc1	-1
CCCCSc1nnc2c(n1)OC(c1cccc(OC)c1OC)Nc1ccccc1-2 (configuration not stated)	10
CN(c1ccc(F)cc1)S(=O)(=O)c1ccc2[nH]cc(C(=O)NCc3ccccn3)c(=O)c2c1	+
CCCOc1ccc(C(=O)Nc2ccc3c(c2)C(=O)c2ccccc2C3=O)cc1	-70
Cc1ccc([N+](=O)[O-])cc1S(=O)(=O)N1CCCCC1	5
Cc1ccc(NC(=O)CSc2nc3ccccc3c(=O)n2Cc2ccc3c(c2)OCO3)cc1C	2
Cc1oc2ccc(OCc3cccc(Br)c3)cc2c1C(=O)O	-12
CC1=C(C(=O)OCC(C)C)C(c2cc3c(cc2[N+](=O)[O-])OCO3)C2=C(CC(c3ccccc3)CC2=O)N1 (configuration not stated)	-12
COc1ccccc1-n1nnnc1SCc1ccccc1	-2
N#Cc1cc(-c2ccccc2C(F)(F)F)no1	7
SMILES	14-3-3 PPI
Cc1ccc(O)c(N=Cc2ccc(OCc3ccccc3)cc2)c1	-19
CCOC(=O)Cc1c(C)nc2c(C#N)cnn2c1C	-4
Fc1cccc(-c2nc3cc(N=Cc4ccccc4)ccc3o2)c1	-23
Cc1ccc(C)c(N2CCN(C(=O)c3ccc4nc5ccccc5c(=O)n4c3)CC2)c1	-1
CCOC(=O)c1ccc(NC(=O)CN2CCCCC2)cc1	31*
Cc1[nH]c(=O)[nH]c(=O)c1NCCO	-4
CCc1ccc(NS(=O)(=O)c2ccc3[nH]cc(C(=O)NCc4ccccc4)c(=O)c3c2)cc1	-15
O=C(Oc1ccc(OC(=O)c2cccnc2)cc1)c1cccnc1	-29
O=[N+]([O-])c1ccccc1-c1ccc(C=Cc2ccc3ccccc3n2)o1	-68
Cc1ccc(N(C)S(=O)(=O)c2ccc3[nH]cc(C(=O)NCc4ccccn4)c(=O)c3c2)cc1C	-3
Cc1c(C)n(C)c2ccc(C(=O)NCc3ccccn3)cc12	-12
CSc1ccc(-c2nc3ncccn3c2Nc2ccccc2C)cc1	-32
O=C1c2ccccc2C(=O)c2c1ccc1c(=O)o[nH]c21	73*
COc1ccccc1N=Cc1c(O)c(C(=O)Nc2ccccc2)cc2ccccc12	13
Cc1ccc(NC(=O)c2ccccc2C)cc1I	-6
CCN(CC)c1ccc(N=C2C(=O)Nc3ccccc32)cc1	-36
CCOc1ccc(N=Cc2c(O)c(C(=O)Nc3ccccc3OC)cc3ccccc23)cc1	59*
COc1ccc(N2C(=O)C3C4C=CC(C3C2=O)C2C3C(=O)N(c5ccc(OC)cc5)C(=O)C3C42)cc1 (configuration not stated)	-1
CCOC(=O)C1=C(C)NC2=C(C(=O)CC(C)(C)C2)C1c1ccc(OC)c(OC)c1 (configuration not stated)	-9
Cc1cc(C)c(NC(=O)C(C)SCC(=O)Nc2ccccc2)c(C)c1 (configuration not stated)	10
CC1CCC(C(C)C)C(OC(=O)CN2C(=O)c3ccccc3C2=O)C1 (configuration not stated)	-35
CCCSc1nnc2c(n1)OC(c1cccc(OCC)c1OC)Nc1ccccc1-2 (configuration not stated)	-72
COc1ccc(C(C(=O)NC2CCCCC2)N(C)c2ccccc2)cc1 (configuration not stated)	-31
Cc1ccccc1Cc1c(C)nc2c(C(=O)O)c[nH]n2c1=O	3
O=C(O)c1ccc2c(c1)C1C=CCC1C(C(=O)O)N2 (configuration not stated)	36*
SMILES	14-3-3 PPI
CCn1c2ccc(Cl)cc2c2nc3ccccc3nc21	-7
OCCN1CCN(CC#CCn2c3ccccc3c3ccccc32)CC1	-2
CCCCOC(=O)c1ccc(N=Cc2c(O)ccc3ccccc23)cc1	3
CCOc1ccc(C(=O)Nc2ccc3c(c2)C(=O)c2ccccc2C3=O)cc1Br	-14
O=C(Nc1ccc(F)cc1)c1cnc2sccn2c1=O	-13
C=CCN(c1ccccc1)S(=O)(=O)c1ccc2[nH]cc(C(=O)NCc3ccccn3)c(=O)c2c1	0
Cc1nnc(N2C(=O)C(O)=C(C(=O)c3cccs3)C2c2ccc(Br)cc2)s1 (configuration not stated)	25
CC(C)CN1C(=O)C2C3CC4C5(C)CCCC(C)(C(=O)O)C5CCC4(C=C3C(C)C)C2C1=O (configuration not stated)	6
Cc1nc(Cl)c(C(=O)O)c(C)c1[N+](=O)[O-]	-1
O=C(O)C1Cc2c([nH]c3ccccc23)C(c2ccccc2[N+](=O)[O-])N1 (configuration not stated)	53*
CC(=O)C1=C(C)NC2(O)c3ccccc3C(=O)C12O (configuration not stated)	5
CCN1C2=C(C(=O)CC(C)(C)C2)C(c2ccc(O)cc2)C2=C1CC(C)(C)CC2=O	102*
CC(C)NC(=O)N1CCOCCOCCN(C(=O)NC(C)C)CCOCCOCC1	4
CCOCN(C(=O)CSc1nc2ccccc2s1)c1c(C)cccc1CC	-4
O=C(Nc1nc(-c2ccc(Br)cc2)cs1)c1cccc(C(F)(F)F)c1	5
O=C1c2ccccc2C(=O)c2cc(Br)ccc21	-6
COc1cccc2c1C(=O)c1c(O)c3c(c(O)c1C2=O)C[C@@](O)(C(C)=O)C[C@@H]3O[C@H]1C[C@H](N)[C@H](O)[C@H](C)O1	-4
CC(=O)Nc1ccc(N=Cc2c(O)c(C(=O)Nc3ccccc3)cc3ccccc23)cc1	174*
Cc1ccccc1Nc1nnc(-c2ccc(C)c(S(=O)(=O)NC(C)(C)C)c2)c2ccccc12	-3
FC(F)(F)c1cc(-c2ccccc2)nc(-n2cc(Br)cn2)n1	-3
CCOc1ccc(C2C3=C(CCCC3=O)Nc3c2c(=O)n(C)c(=O)n3C)cc1OC (configuration not stated)	-12
CCN(CC)c1ccc(-c2cc(C#N)on2)cc1	41*
Clc1cc2c(cc1CSc1nnnn1-c1ccccc1)OCO2	-1

Screening data as filed in PubChem BioAssay.
